TRHR enhancer = allosteric enhancers of human TRH receptor. P34981. AID 493056. TRHR cells, fluo-8 calcium fluorescence, EC20 TRH enhancement. enhancement, % at 2 µM. 0.66% of 360,000 active; in the data active means enhancement above about 30%; further: 0% is about no effect
Target sequence (P34981 whole entry, looked up): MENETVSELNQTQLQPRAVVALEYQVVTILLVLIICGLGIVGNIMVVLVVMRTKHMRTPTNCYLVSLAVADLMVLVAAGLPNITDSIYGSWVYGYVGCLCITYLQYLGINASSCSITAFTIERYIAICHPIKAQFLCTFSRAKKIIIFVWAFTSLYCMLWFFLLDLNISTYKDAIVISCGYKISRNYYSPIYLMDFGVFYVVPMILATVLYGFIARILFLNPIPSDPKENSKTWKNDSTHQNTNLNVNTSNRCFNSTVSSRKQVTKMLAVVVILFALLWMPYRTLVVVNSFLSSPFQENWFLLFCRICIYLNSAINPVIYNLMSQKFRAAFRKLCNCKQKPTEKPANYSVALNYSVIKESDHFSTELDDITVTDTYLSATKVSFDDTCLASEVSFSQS
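TRHR-expressing cells loaded with fluo-8 calcium dye were read kinetically (ex 480/em 530) during compound addition, then stimulated with an EC20 of TRH (10 nM final). Enhancement of the Gq-mediated intracellular calcium response was scored.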
D1 PAM = human D1 dopamine receptor positive modulation; P21728; HEK293 TREx D1 cells, calcium flux, dopamine EC20 potentiation; potentiation, % at 10 µM; 0.036% of 360,000 active; in the data active means potentiation above about 30%; further: 0% is about no effect
D1 antagonist = antagonists of human D1 dopamine receptor | P21728 | activity change, negative = inhibition, % at 10 µM | HEK293 TREx D1 cells, calcium flux, dopamine EC80; stronger effect = lower value | 3.2% of 360,000 active | AID 504652; in the data active means activity change below about -30%; further: on the % scale 0 is the no-effect control and ±100 the full control effect
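Using tetracycline-induced force-coupled D1 Hek293 cells and a calcium dye, signals were followed for 180 s after compound, then for 180 s after EC80 dopamine, to detect inhibitors.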
TRHR ag = agonists of human TRH receptor; 0.18% of 360,000 active; P34981; TRHR cells, calcium flux fluo-8, FDSS agonist mode; AID 493084; activation, % at 2 µM; further: 0% is about no effect
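TRHR-expressing cells loaded with fluo-8 calcium dye; 23 nL library compound pin-transferred, kinetic FDSS fluorescence (Ex 480/Em 530) recorded about 180 s for agonist-induced calcium release, before a 10 nM TRH EC20 addition for potentiator mode.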
D1 agonist = human D1 receptor agonism | activation, % at 2 µM | HEK293 T-REx D1 cells, calcium flux, agonist mode | P21728 | 1% of 360,000 active | AID 504660; further: 0% is about no effect
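Inducible HEK293 T-REx D1 cells, force-coupled to calcium signalling, were plated at 4000 cells/well with tetracycline and held overnight at 30 C. After no-wash calcium dye loading, compound-evoked calcium rise over 180 s flagged agonists.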
Numbers without * were called inactive; . = not tested or not shown; ! = not active in a repeat. In the library only some 4.7% were active in any assay of this set; here they are far more common. Unless noted, no stated cut-off is given here; in the data, active means activation above about 30%; inactive means the rest.

SMILES | TRHR enhancer | D1 PAM | D1 antagonist | TRHR ag | D1 agonist
Cc1nc(Nc2ccc(Cl)cc2Cl)sc1C(=O)Nc1ccccc1 | -4.8 | 4.1 | -1.0 | 0.6 | -0.1
Cc1cc(Br)ccc1NC(=O)CCSc1ccccc1 | 0.4 | -1.6 | 0.6 | 1.3 | 1.2
Cc1ccc(NC(=O)CN2CCN(C3CCCCC3)C(=O)C2=O)cc1C | 2.2 | 1.2 | -1.4 | -0.5 | 1.8
O=C(N/N=C/C1CC=CCC1)c1ccc(Cl)cc1O (stereo not given) | -3.0 | -16.2 | -36.6* | 1.8 | 22.9
Cc1cccc(C)c1NC(=O)C(NC=O)c1ccccc1Cl (stereo not given) | 0.9 | 1.6 | -83.0* | -0.3 | 0.8
C=CCc1ccccc1OCC(O)CN1CCN(c2ccc(C)cc2)CC1 (stereo not given) | 2.7 | -11.8 | -49.8* | -0.1 | 1.3
CCN(CC)CCN(C(=O)c1ccc(C(=O)c2ccccc2)cc1)c1nc2cc3c(cc2s1)OCO3 | 0.2 | 0.5 | -10.4 | -0.5 | 5.4
CCOC(=O)N1CCN(S(=O)(=O)c2ccc(C(=O)N(CCN(C)C)c3nc4ccc(Cl)cc4s3)cc2)CC1 | 4.4 | -10.9 | -33.4* | 0.7 | 7.4
O=C1CC2(CCN(C(=O)C3CC(=O)N(c4ccc(F)cc4)C3)CC2)Oc2ccccc21 (stereo not given) | -7.3 | -3.4 | -6.8 | 0.2 | 2.0
O=S(=O)(c1ccc(SCCOc2ccccc2Cl)nc1)N1CCCC1 | -1.6 | . | 10.3 | 1.6 | 38.1*
CCOC(=O)c1cc(CC)sc1NC(=O)CN1CCN(C(=O)c2ccco2)CC1 | -6.3 | -8.1 | -27.0 | -0.1 | 108.8*
O=C(CSc1nnc(CNc2ccc(F)cc2)o1)OC1CCCCC1 | -3.4 | 0.3 | -30.8* | 0.3 | 1.8
O=C(COc1ccccc1F)Nc1ccc2c(c1)OCCO2 | -6.2 | . | 2.1 | -1.8 | 20.7
Cc1cccnc1NC(=O)CCNS(=O)(=O)c1ccc2c(c1)c(=O)n(C)c(=O)n2C | 35.0* | -0.6 | 4.5 | 0.1 | -3.3
Cc1cc(NC(=O)CCSc2ccccc2)ccc1Br | 18.0 | -9.3 | -30.4* | -0.4 | 5.1
O=C(CCN=C1NS(=O)(=O)c2ccccc21)OCC(=O)c1ccc(F)cc1 | 4.1 | -5.8 | -12.8 | 0.1 | 4.1
Cc1ccccc1CNC(=O)C1CCCCN1S(=O)(=O)c1ccc(F)cc1 (stereo not given) | -1.2 | -6.3 | -32.2* | -0.6 | 0.0
Cc1ccc(NC(=S)NC2CCN(Cc3ccccc3)CC2)cc1 | 3.8 | -4.8 | -64.2* | 0.5 | 17.1
CCn1cc(C(=O)NCCC(C)C)c(=O)c2cc(F)c(N3CCN(C(=O)c4ccco4)CC3)cc21 | -0.7 | 2.6 | 7.2 | 0.2 | 0.5
COc1cc2c(cc1OC)C(c1ccccc1)N(C(=O)C(C)(C)C)CC2 (stereo not given) | 13.8 | 3.9 | 0.5 | -0.2 | -0.9
COc1ccc(-c2cn3c(C)c(C(=O)N4CCc5ccccc5C4)sc3n2)cc1 | -1.4 | -6.8 | -30.6* | -0.5 | 3.8
COC(=O)C1=C(C)N(Cc2ccccc2)C(=NCc2cccc(Cl)c2)N[C@H]1c1cccc(F)c1 | 14.2 | -0.3 | -3.8 | 4.0 | 31.7*
Cc1ccc(NC(=O)c2cccc(NC(=O)N3CCSc4ncccc43)c2)cc1Cl | 1.9 | -2.1 | 4.1 | -1.2 | 1.7
Cc1ccccc1C(=O)Nc1sc2c(c1C(=O)N1CCC(C)CC1)CCC(C)C2 (stereo not given) | -5.3 | 0.5 | 8.6 | -0.1 | 0.3
COC(=O)c1ccc(S(=O)(=O)N(Cc2ccccc2)Cc2ccccc2)n1C | 4.5 | -4.2 | -40.4* | -0.5 | 10.6
SMILES | TRHR enhancer | D1 PAM | D1 antagonist | TRHR ag | D1 agonist
O=C(NNC(=O)c1cc(-c2ccncc2)nc2ccccc12)c1cccc(Cl)c1 | 3.7 | -3.7 | -40.7* | 0.2 | 3.1
CNC(=O)c1cn(-c2ccccc2)c(=O)c2ccccc12 | -5.2 | -10.6 | -73.3* | -0.3 | -0.1
Cc1cc(N2CCN(S(=O)(=O)c3ccccc3)CC2)c2ccccc2n1 | -3.7 | -3.1 | -35.3* | 0.0 | 11.2
CCN1CCN(Cc2c(O)ccc3c(=O)c(Oc4ccccc4C(C)C)c(C(F)(F)F)oc23)CC1 | -1.1 | -1.6 | 3.5 | -0.5 | 4.7
O=C(Cn1cnc2ccccc21)Nc1cccc(S(=O)(=O)N2CCCC2)c1 | 5.4 | 4.2 | 2.2 | 0.9 | 2.4
COC(=O)C1=C(C)N(Cc2ccccc2)C(=NCC(C)C)N[C@H]1c1ccc(Br)cc1 | -8.9 | -4.8 | 3.3 | -0.2 | 1.1
CN(C)c1ccc(/C=C2\C(=N)N3C(=NC2=O)Sc2cc(S(C)(=O)=O)ccc23)cc1 | 1.9 | -0.7 | -8.0 | 33.9* | 78.2*
COc1ccc(C(=O)N2CCC(C(=O)c3ccc(F)cc3)CC2)cc1 | -1.1 | -6.2 | -23.5 | 0.2 | 6.4
CC(OC(=O)CCCN=C1NS(=O)(=O)c2ccccc21)C(=O)Nc1ccccc1F (stereo not given) | -0.2 | -11.7 | -39.1* | -0.1 | 2.6
CC(=O)c1ccc(NC(=O)c2ccc3c(c2)N(Cc2cccc(Cl)c2)C(=O)c2ccccc2S3(=O)=O)cc1 | 30.3* | -2.4 | -7.0 | 1.3 | 5.6
O=S(=O)(NCCC1CC1(Cl)Cl)c1ccc(Cl)cc1 (stereo not given) | -8.7 | -3.0 | -37.9* | 0.1 | 5.0
CCn1c2c(c(=O)n3ncc(C(=O)Nc4ccc(C(=O)OC)cc4)c13)CN(Cc1ccc(OC)cc1)CC2 | -1.4 | -1.0 | -16.4 | -0.1 | 1.7
Cc1ccc(Cl)cc1N1CCN(S(=O)(=O)c2ccc3c(c2)CCN3C(=O)C2CCC2)CC1 | 13.3 | 6.2 | 19.1 | 0.6 | 6.2
COc1cc(-c2noc(-c3ccc(NC4CCCC4)c([N+](=O)[O-])c3)n2)cc(OC)c1OC | 6.2 | 1.1 | -30.3* | 0.7 | 9.5
CCOC(=O)CC(NC(=O)Cn1nnc(-c2ccccc2F)n1)c1ccc(OC)cc1 (stereo not given) | 1.8 | -3.9 | 15.6 | 0.6 | 12.5
COc1ccc(N2CCN(C(=O)CCc3c(C)nn(-c4ccc(N5CCCC5)nn4)c3C)CC2)cc1 | 8.7 | -3.1 | -2.5 | 0.2 | -1.0
O=C(COC(=O)C1C2CC3OC(=O)C1C3C2)Nc1ccc(F)cc1 (stereo not given) | 0.7 | -5.0 | 2.8 | 0.2 | 0.2
O=C(Nc1ccccc1C(=O)Nc1ccccn1)c1cc(F)c(F)cc1Cl | -1.3 | -1.0 | -31.2* | 0.0 | 7.0
Cn1c(N)c(C(=O)COC(=O)/C=C/c2cccc(Br)c2)c(=O)n(C)c1=O | 0.7 | -1.3 | -32.8* | 0.1 | 4.5
COc1ccccc1NC(=O)c1cc(Br)ccc1Cl | -2.4 | -1.4 | -34.6* | -0.4 | -0.4
Cc1ccc(S(=O)(=O)Nc2cc3c(cc2N2CCOCC2)n(C)c(=O)n3C)c(C)c1 | 3.6 | 3.4 | -17.5 | -0.5 | -0.4
Cn1c(CSCc2ccc(Cl)cc2)nnc1SCC(=O)Nc1nccs1 | -6.3 | -8.7 | -49.4* | -1.0 | 19.1
CCn1cc(/C=N/NC(=O)c2ccc(C#N)cc2F)c2ccccc21 | 3.1 | -1.6 | -0.2 | -0.5 | -0.2
CCOC(=O)/C(C#N)=C/c1ccc(-c2ccccc2)o1 | -1.8 | -2.5 | 1.2 | 3.0 | 15.5
COc1ccc(C(=O)Nc2ccc(S(=O)(=O)N(Cc3ccccc3)c3ccccc3)cc2)cc1 | 1.9 | -0.1 | -4.0 | 1.8 | 8.7

Screening data from PubChem.
